From PubChem BioAssay
Calls of active or inactive are those of the source.

Assay: A549 lung cancer cell viability effects, profiling panel, resazurin fluorescence, 24 h, PK04 Diversity Set (AID 1171); further: test concentration not given here
Conditions: higher = more signal, called active from +8 up or from −8 down

**Q.** Which z-score does the source give for CN(C)C(=O)[C@@]1(CCS(=O)(=O)c2ccccc2)N=C(c2ccc(OCCCO)cc2)O[C@H]1c1ccccc1CN=[N+]=[N-] here?
**A.** The z-score was 0.712 (inactive).

**Q.** With Cc1ccc(S[C@]2(C(=O)NCc3ccccc3)CC(=O)N(C3Cc4ccccc4C3)[C@@H]2c2ccc(CO)cc2I)cc1 as the compound, how does the z-score read?
**A.** The z-score was -0.862 (inactive).

**Q.** With C=C(C)[C@@H]1CC=C(C(O)C2C=CC3C(=O)N(C4CCCCC4)C(=O)C3N2Nc2ccc(OC)cc2)CC1 (some centres undefined) as the compound, how does the z-score read?
**A.** The z-score was 0.784 (inactive).

**Q.** For CC(C)(C)N1CC=CC23O[C@@H]4C=CCCOC(=O)C4[C@H]2C(=O)N(CCCO)[C@@H]3C1=O (some centres undefined), which z-score is on record?
**A.** Its z-score is -1.22 (inactive).

**Q.** Which z-score does the source give for CN(C)C(=O)[C@]1(Cc2ccccc2N=[N+]=[N-])N=C(c2ccc(OCCCO)cc2)O[C@@H]1c1ccccc1CN=[N+]=[N-] here?
**A.** The z-score was 1.59 (inactive).

**Q.** For COC(=O)[C@@]1(Cc2ccc(OC)cc2)[C@H]2c3cc(C(=O)N4CCCC4)n(Cc4ccc(C)o4)c3C[C@H]2CN1C(=O)c1ccccc1, which z-score is on record?
**A.** The z-score was -7.08 (inactive).

**Q.** With [N-]=[N+]=NCc1ccccc1C[C@]1(C(=O)NCCN2CCOCC2)N=C(c2ccc(OCCCO)cc2)O[C@H]1c1ccccc1 as the compound, how does the z-score read?
**A.** The z-score was 1.29 (inactive).

**Q.** With CCCCCCC#C[Si](O[C@H](c1ccccc1)c1cn(Cc2cccc(Cl)c2)nn1)(C(C)C)C(C)C as the compound, how does the z-score read?
**A.** The z-score was 2.58 (inactive).

**Q.** For COCCOC(=O)N1C(=O)[C@@]2(c3cc(C#CC4(O)CCCCCC4)ccc31)[C@H](C(=O)N1CCN(c3ncccn3)CC1)[C@H]1C(=O)O[C@H](c3ccccc3)[C@H](c3ccccc3)N1[C@@H]2c1ccc(O)cc1, which z-score is on record?
**A.** Its z-score is 0.445 (inactive).
